# Experimental data published in PubChem BioAssay.
# Results filed as inconclusive are left out. Active and inactive are the calls of the source. Cut-off read from the data, not from the text of the source, unless noted: active = inhibition above about 80%; inactive = the rest.
# Key:
# [1] = P. berghei load reduction in hepatocytes – cell-based, HepG2, luciferase luminescence, HepG2 viability, primary screen (AID 624349; in the data active = parasite load remaining mostly below about 12%, no sharp cut-off; inactive = mostly above about 10%;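 note: 100% = mean of DMSO negative control wells on the same plate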); conditions: P. berghei liver stage in HepG2, luciferase luminescence, concentration not given here; parasite load remaining: stronger effect = lower value; viability: measured here: HepG2 viability without parasites
# [2] = EMT-state selective cytotoxicity in co-culture – imaging, PC-3E GFP, TEM4-18 mCherry, primary screen (AID 1345086;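 active = compounds killing one labelled cell type while sparing the other, by normalised counts and ratio limits, not self-fluorescent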;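 note: cells exposed to compound for 72 h before imaging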;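 for red/green cell ratio (normalised): normalised mesenchymal count divided by normalised epithelial count so high means epithelial killing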); conditions: PC-3E GFP / TEM4-18 mCherry co-culture, imaging cell counts, at 1 µM
# [3] = viability loss in pontine glioma line – cell-based, SU-DIPG-XVII, MIPE5.0, CellTiter-Glo, qHTS, dose response (AID 1347060; cut-off not given, nearly all actives have AC50 up to about 26 µM;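 note: cells exposed to compound for 48 hours before viability readout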); conditions: CellTiter-Glo ATP luminescence
# [4] = viability loss in pontine glioma line – cell-based, SU-DIPG-XIII, MIPE5.0, CellTiter-Glo, qHTS, dose response (AID 1347064; cut-off not given, nearly all actives have AC50 up to about 23 µM;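 note: cells exposed to compound for 48 hours before the viability read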); conditions: CellTiter-Glo ATP luminescence
# [5] = viability loss in pontine glioma line – cell-based, SU-DIPG-XXV, MIPE5.0, CellTiter-Glo, qHTS, dose response (AID 1347065; cut-off not given, nearly all actives have AC50 up to about 26 µM;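 note: cells exposed to compound for 48 hours before ATP readout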); conditions: CellTiter-Glo ATP luminescence
# [6] = JHH-DIPG-1 glioma cell viability, MIPE5.0 library, CellTiter-Glo luminescence, qHTS (AID 1347067; cut-off not given, nearly all actives have AC50 up to about 26 µM;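 note: cells exposed to compound for 48 hours before readout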); conditions: JHH-DIPG-1 glioma viability, CellTiter-Glo ATP luminescence
# [7] = viability loss with induced miR-34 in A549 – imaging, A549 dox-inducible miR-34, nuclei and caspase counts, primary screen (AID 1347080;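 active = compounds whose cell count with miR-34 switched on is under 0.7 times the count with it off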); conditions: A549 miR-34 inducible, Hoechst nuclei count, 48 h
# [8] = MELAS cybrid and Rieske KO viability enhancers – cell-based, MELAS cybrids, Rieske KO mouse fibroblasts, CellTiter-Glo, primary screen (AID 1508586;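 active = mean z-score across replicates of 1.96 or higher in either the MELAS or the Rieske mutant cell line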;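 note: z relative to plate mean and SD of compound and empty wells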); conditions: low glucose
# [9] = target: NAD(+) hydrolase SARM1 (Homo sapiens) (UniProt Q6SZW1); assay: blocking NAD cleavage by SARM1 SAM-TIR – cell lysate, NAD-Glo luminescence (AID 1508614;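 active = compound whose remaining NAD level is above about 45 nM, limit read from the data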;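 note: higher remaining NAD means stronger inhibition of SARM1 NADase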); conditions: SAM-TIR HEK293T lysate NADase, at 1 µM, stronger effect = higher value
# [10] = galactose survival enhancers in mitochondrial complex I cybrids – cell-based, galactose medium, ATP luminescence, primary screen (AID 1645843;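 active = z-score of at least 1.8 in each of two replicates, scored against plate mean and spread of sample wells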;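 note: positive z means more ATP and so rescue of galactose-driven cybrid death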); conditions: complex I mutant cybrid cells, 72 h, stronger effect = higher value
# [11] = growth inhibition, single agent or in combination, cell-based, chromothripsis tumors, cisplatin or BGB combos (AID 1671449); conditions: LFS_MB_P medulloblastoma cells;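 note: cells exposed for 96 hours; 0% = vehicle DMSO and 100% = killing by high DMSO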
# [12] = growth inhibition, single agent and combos, cell-based, chromothripsis tumors, cisplatin or BGB combos (AID 1671450); conditions: HDN33 neuroblastoma cells, stronger effect = higher value;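 note: cells exposed to compound for four days; 0% = vehicle DMSO and 100% = cell killing by high DMSO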
# [13] = growth inhibition, single agents and combos, ICB984, cell-based, cisplatin or BGB combos, synergistic combos for chromothripsis tumors (AID 1671451; call rule not given here;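 note: cells exposed for 96 hours before readout; 0% = vehicle DMSO and 100% = killing by high DMSO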); conditions: ICB984 medulloblastoma cells, drug combinations, stronger effect = higher value
# [14] = growth inhibition, single agents and combos, LFS_MB_1R, cell-based, cisplatin or BGB combos, synergistic combos for chromothripsis tumors (AID 1671452); conditions: LFS_MB_1R medulloblastoma cells, stronger effect = higher value;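 note: cells exposed for 96 hours before readout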
# [15] = growth inhibition, single agents and combos, HTB85, cell-based, BGB or cisplatin IC20 combos, synergistic combos for chromothripsis tumors (AID 1671453); conditions: HTB85 osteosarcoma cells, drug combinations, at 0.5 µM, stronger effect = higher value;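 note: cells exposed for 96 hours before readout; 0% = vehicle DMSO and 100% = high DMSO killing control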
# [16] = measured here: combination with BGB IC40, at 0.05 µM
# NAD(+) hydrolase SARM1 (Homo sapiens), sequence (Q6SZW1 whole entry, looked up): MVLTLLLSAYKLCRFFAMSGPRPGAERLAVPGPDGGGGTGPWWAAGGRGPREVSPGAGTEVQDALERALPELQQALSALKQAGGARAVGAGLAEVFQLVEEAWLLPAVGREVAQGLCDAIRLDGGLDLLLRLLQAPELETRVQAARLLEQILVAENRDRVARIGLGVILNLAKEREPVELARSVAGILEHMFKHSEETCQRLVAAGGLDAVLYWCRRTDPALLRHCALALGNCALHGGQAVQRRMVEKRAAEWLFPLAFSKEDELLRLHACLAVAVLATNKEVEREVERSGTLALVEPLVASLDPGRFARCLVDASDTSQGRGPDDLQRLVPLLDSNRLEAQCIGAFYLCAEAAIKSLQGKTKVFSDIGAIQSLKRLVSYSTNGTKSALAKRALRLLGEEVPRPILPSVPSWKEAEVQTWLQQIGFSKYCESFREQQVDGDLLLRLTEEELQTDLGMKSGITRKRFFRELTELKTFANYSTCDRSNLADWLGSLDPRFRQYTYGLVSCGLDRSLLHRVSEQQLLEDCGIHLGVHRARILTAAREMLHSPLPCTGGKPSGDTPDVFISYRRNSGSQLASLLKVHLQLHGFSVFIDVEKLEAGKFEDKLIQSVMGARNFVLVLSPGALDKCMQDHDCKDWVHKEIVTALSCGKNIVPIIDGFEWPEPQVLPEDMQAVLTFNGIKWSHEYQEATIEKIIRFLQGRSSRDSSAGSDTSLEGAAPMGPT
smiles,measurement,setting,value
Cc1c(-c2cnccn2)ssc1=S,parasite load remaining,[1],10.1% (inactive)
same,viability,[1],65%
same,red/green cell ratio (normalised),"[2]; actives lie on both sides, counts scaled to control wells, 1 = unselective",1.09 (inactive)
same,normalised cell number,[2]; measured here: epithelial PC-3E GFP cell survival,0.9
same,normalised cell number,[2]; measured here: mesenchymal TEM4-18 mCherry cell survival,0.98
same,AC50,[3],10.5 µM (active)
same,AC50,[4],10.5 µM (active)
same,AC50,[5],11.8 µM (active)
same,AC50,[6],14.8 µM (active)
same,fold change,"[7]; stronger effect = lower value, cell number ratio, induced over uninduced",0.88 (inactive)
same,fold change,[7]; measured here: relative caspase fold change +Dox/-Dox,1.25
same,cell count,"[7]; measured here: total cells with miR-34 induction, stronger effect = lower value",9050
same,cell count,[7]; measured here: total cells without miR-34 induction,10300
same,z-score,"[8]; MELAS cybrid survival, CellTiter-Glo 48 h, stronger effect = higher value",0.683 (inactive)
same,z-score,"[8]; Rieske KO mouse fibroblast survival, CellTiter-Glo 72 h",-0.106
same,remaining NAD,[9],10 nM (inactive)
same,z-score,[10],-0.085 (inactive)
same,inhibition,"[11]; at 0.5 µM, stronger effect = higher value",-20.5% (inactive)
same,inhibition,"[11]; measured here: combination with BGB IC20, at 0.005 µM",-19.2%
same,inhibition,"[11]; measured here: combination with BGB IC40, at 0.005 µM",-19%
same,inhibition,[11]; [16],-17.6%
same,inhibition,"[11]; measured here: combination with cisplatin, at 0.5 µM, stronger effect = higher value",-32.1%
same,inhibition,"[11]; measured here: combination with cisplatin, at 5 µM, stronger effect = higher value",-10.5%
same,inhibition,"[12]; BGB combo, at 5 µM",-58.5%
same,inhibition,[12]; at 0.5 µM,-42% (inactive)
same,inhibition,"[12]; cisplatin combo, at 5 µM",-70%
same,inhibition,"[12]; measured here: with BGB IC20 combination, at 0.5 µM",-31.4%
same,inhibition,"[12]; measured here: with cisplatin IC20 combination, at 0.5 µM",-48.3%
same,inhibition,"[12]; single agent, at 5 µM",-46.9%
same,inhibition,"[13]; BGB IC20 combo, at 0.005 µM",-28.8%
same,inhibition,"[13]; BGB IC40 combo, at 0.005 µM",-23.8%
same,inhibition,"[13]; BGB IC40 combo, at 0.05 µM",-8.66%
same,inhibition,[13]; at 0.5 µM,-19.7% (inactive)
same,inhibition,"[13]; cisplatin combo, at 0.05 µM",-8.66%
same,inhibition,"[13]; cisplatin combo, at 0.5 µM",-33.7%
same,inhibition,"[13]; cisplatin combo, at 5 µM",-21.2%
same,inhibition,"[13]; measured here: 5 uM single agent, at 5 µM",-0.147%
same,inhibition,[14]; at 0.5 µM,-48.5% (inactive)
same,inhibition,[14]; [16],12.7%
same,inhibition,"[14]; measured here: combination with cisplatin, at 0.5 µM",-42.8%
same,inhibition,"[14]; measured here: combination with cisplatin, at 5 µM",-46.1%
same,inhibition,[15],-26% (inactive)
